Test results as given in PubChem BioAssay (NCATS).
Inconclusive results are not listed. A number with no mark means an inactive call. Active and inactive are the calls of the source. Calls follow the shape of the dose curve; as a rule, active = well fitted cell-killing curve with a large enough effect; inconclusive = small, poorly fitted or top-dose-only effect; inactive = flat fitted curve, though single readings scatter.
Potency is read from the fitted curve at half-maximal effect.

Assay: Quantitative highthroughput screen to assess conditional lethalithy of P12 Ichikawa cells grown in RPMI1640 with dialyzed fetal bovine serum (RPMI+ds) (AID 1963880); also: nearly all actives have a fitted effect of over 35% in size;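 as to viability: 100% = DMSO wells and 0% = empty wells on each plate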
Settings: ATP luminescence, 48 h; Potency: P12-Ichikawa viability; series mostly up to 45.8 µM; viability: at the top concentration
Outline: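 Each medium arm—HPLM with 10% dialyzed FBS, or RPMI1640 with 5 mM glucose and 10% untreated or dialyzed FBS—was screened against an 11-point, 3-fold compound titration for 48 h at 37 °C, with CellTiter-Glo luminescence as endpoint.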
In the case of `Cc1nc(-c2ccc(-c3ccc(C(=O)N4CCc5cc6c(cc54)C4(CCN(C)CC4)CO6)cc3)c(C)c2)no1`, the “viability” value is reported as 105%.
With `CCN1C[C@]2(OC(=O)c3ccccc3NC(C)=O)CC[C@H](OC)[C@@]34[C@H]5CC6[C@@H](OC)C[C@](O)(C(C[C@@H]23)[C@@H]14)[C@@]5(O)[C@@H]6OC` the “viability” value was 94.8%.
In the case of `O=c1[nH]c2ccc(Cl)cc2c(N[C@@H]2CN3CCC2CC3)c1-c1nc2ccccc2[nH]1`, the Potency is reported as 0.372 µM (active).
In the case of `CC(C)(C)[C@]1(O)C[C@@H]2OC(=O)C[C@@]23C(=O)O[C@@H]2OC(=O)[C@H](O)C213` (stereo partly drawn), the “viability” value is reported as 99.7%.
For `COc1ccc(CC2NCCc3cc(OC)c(OC)cc32)cc1OC` (stereo not drawn), the “viability” value was 90%.
For `CCOC(=O)c1cncn1[C@H](C)c1ccccc1`, the “viability” value was 98.8%.
With `C[C@]12Cc3cn[nH]c3C[C@@H]1CC[C@@H]1[C@H]2CC[C@@]2(C)[C@H]1CC[C@]2(C)O` the “viability” value was 96.9%.
In the case of `CC(=CCCC1=CCC(C2=CC(=O)OC2O)OC1O)CCC1=C(C)CCCC1(C)C` (stereo not drawn), the “viability” value is reported as 95.8%.
For `C[C@]12CCC(=O)C(O)=C1CC[C@@H]1[C@H]3CCC(=O)[C@@]3(C)CC[C@@H]12`, the “viability” value was 96.4%.
For `O=C(NCC1CCOCC1)c1cnc(Nc2ccc(Cl)cc2Cl)nc1C(F)(F)F`, the “viability” value was 99.5%.
In the case of `CC(N[C@H]1C[C@H]1c1ccccc1)c1ccc2c(c1)OCCO2` (stereo partly drawn), the “viability” value is reported as 95.1%.
For `C[C@](O)(CS(=O)(=O)c1ccc(F)cc1)C(=O)Nc1ccc(C#N)c(C(F)(F)F)c1`, the “viability” value was 86.7%.
For `C[C@H]([C@H](O)CCC(C)(C)O)[C@H]1CC[C@@]2(O)C3=CC(=O)[C@@H]4C[C@@H](O)[C@@H](O)C[C@]4(C)[C@@H]3CC[C@]12C`, the “viability” value was 105%.
